This is an account of results in PubChem BioAssay (NCATS).

Each structure is given as a SMILES string. Results filed as inconclusive are left out. Calls of active or inactive are those of the source. Calls come from the whole dose curve; as a rule, active = well fitted inhibition curve with a large enough effect; inconclusive = small, poorly fitted or top-dose-only effect; inactive = no such curve, though single readings can be large or run the other way.
% is set by controls: 0 for no effect and ±100 for the full control effect; potency is the fitted concentration of half-maximal effect.

The assay in a line: Primary qHTS for inhibitors of nuclear receptor binding SET domain protein 2 (NSD2) in an RCH-ACV wild type WT cells (2C) (AID 1645877). Note: nearly all actives have a fitted effect of over 70% in size. The conditions noted are these: RCH-ACV (leukaemia line) NSD2 WT (2C) viability, CellTiter-Glo, 72 h; series mostly up to 44.9 µM; activity change, negative = cell killing: at the top concentration. (In general: qHTS replaces the single test concentration by a dilution series.)
Consider `CC12CC(c3ccoc3)OC(=O)C1CCC1(C)C2CCC(O)C1(C)O` (stereo unspecified), for which the “activity change, negative = cell killing” value is -15.3% (inactive).
On to `COc1ccc(O[C@@H]2O[C@H](CO)[C@@H](O)[C@H](O)[C@H]2O)cc1OC`, for which the “activity change, negative = cell killing” value is -0.24% (inactive).
For `C/C(=C\CO)CC/C=C(\C)C(=O)O[C@@H]1O[C@H](CO)[C@@H](O)[C@H](O)[C@H]1O`, the “activity change, negative = cell killing” value is 4.72% (inactive).
Consider `C[C@@H]1O[C@@H](O[C@@H]2[C@@H](O)[C@H](O[C@@H]3[C@@H](O)[C@@H](O)[C@H](O[C@H]4[C@H](OC(=O)[C@]56CCC(C)(C)C[C@H]5C5=CCC7[C@@]8(C)C[C@H](O)[C@H](O[C@@H]9O[C@H](C(=O)O)[C@@H](O)[C@H](O)[C@H]9O)[C@@](C)(CO)C8[C@H](O)C[C@@]7(C)[C@]5(C)C[C@H]6O)O[C@@H](CO)[C@@H]4O)O[C@H]3C)OC[C@H]2O)[C@H](O)[C@H](O)[C@H]1O` (stereo partly specified), for which the activity change, negative = cell killing was -10.6% [at 9.23 µM] (inactive).
Still for that read-out and setting: to `COCC1OC(n2cnc3c(=O)[nH]cnc32)C(O)C1O` (stereo unspecified) belongs -1.41% (inactive).
Regarding `CC(C)CC[C@@H](O)[C@](C)(O)[C@H]1CC[C@@]2(O)C3=CC(=O)[C@@H]4C[C@@H](O)[C@@H](O)C[C@]4(C)[C@H]3CC[C@]12C`, the “activity change, negative = cell killing” value is -4.67% (inactive).
Same read-out and setting: in the case of `COC(=O)c1cc(OC)cc(OC)c1C(=O)c1c(OC)cc2c(c1O)C1CCC(O)C(C)(O2)O1` (stereo unspecified) it was 2.56% [at 17.3 µM] (inactive).
In the case of `CC1CCC2C(C)(C)C(O)C(O)CC2(C)C12Cc1c(O)cc(CO)c(C=O)c1O2` (stereo unspecified), the “activity change, negative = cell killing” value is -29.7% [at 17.3 µM] (inactive).
Same read-out and setting: in the case of `C[C@@H]1C[C@@H](O)[C@@]23CO[C@]2(CO)CCC[C@@H]3[C@@]12C[C@@H](c1ccoc1)OC2=O` it was -0.821% (inactive); in that of `CC1CC2OCC3(O)CCC(O)C(C14CC(c1ccoc1)OC4=O)C23CO` (stereo unspecified), -13.8% (inactive).
As to `COc1cc(/C=C/C(=O)O[C@H]2C[C@@H]3C(C(=O)O)=CO[C@@H](O[C@@H]4O[C@H](CO)[C@@H](O)[C@H](O)[C@H]4O)[C@@H]3[C@H]2C)ccc1O`, the “outcome” value is “inactive [at 17.3 µM]”.
`C[C@H]1[C@H](C)CC[C@]2(C(=O)O)CC[C@]3(C)C(=CCC4[C@@]5(C)C[C@@H](O)[C@H](O)C(C)(C)C5CC[C@]43C)[C@H]12` (stereo partly specified): the “activity change, negative = cell killing” value was -8.9% [at 17.3 µM] (inactive).
Regarding `CC1(C)C(=O)N2c3ccccc3C(O)(CC(C(=O)O)n3cnc4ccccc4c3=O)C2N1O` (stereo unspecified), the “activity change, negative = cell killing” value is -10.5% [at 17.3 µM] (inactive).
Regarding `O=C(O)Cc1cn([C@@H]2O[C@H](CO)[C@@H](O)[C@H](O)[C@H]2O[C@@H]2O[C@H](CO)[C@@H](O)[C@H](O)[C@H]2O)c2ccccc12`, the “outcome” value is “inactive [at 17.3 µM]”.
Regarding `CC1(C)C[C@H](O)C[C@@]2(C)[C@H]1[C@H](O)C=C1COC(=O)[C@@]12O`, the “activity change, negative = cell killing” value was -4.69% (inactive).
In the case of `CC1OC(O[C@H]2CC[C@@]3(C)C(CC[C@]4(C)C3CC=C3C5CC(C)(C)CC[C@]5(C(=O)OC5OC(CO)C(OC6OCC(OC7OCC(O)C(O)C7O)C(O)C6O)C(O)C5O)CC[C@]34C)C2(C)C)C(O)C(O)C1OC1OC(CO)C(O)C(OC2OC(CO)C(O)C(O)C2O)C1O` (stereo partly specified), the activity change, negative = cell killing was -19.1% [at 9.23 µM] (inactive).
For `C[C@]1(O)CC[C@@H]2C(C(=O)O)=CO[C@@H](O[C@@H]3O[C@H](CO)[C@@H](O)[C@H](O)[C@H]3O)[C@@H]21`, the “activity change, negative = cell killing” value was -5.77% (inactive).
As to `COC(=O)c1ccc(OC)cc1O[C@@H]1O[C@H](CO[C@@H]2OC[C@@H](O)[C@H](O)[C@H]2O)[C@@H](O)[C@H](O)[C@H]1O`, the “outcome” value is “inactive [at 17.3 µM]”.
`CC1=CC23[C@H](C=C(C(=O)O)[C@@H]2COC(=O)[C@]3(O)CO)[C@@H]1C` (stereo partly specified): the call was inactive.
In the case of `CC1=C2C[C@@]3(C)C(CCC[C@@H]3C)C(O)C2(O)OC1=O` (stereo partly specified), the Potency is 23 µM (active).
Consider `CC1(C)CC[C@]2(C(=O)O[C@@H]3O[C@H](CO)[C@@H](O)[C@H](O)[C@H]3O)CC[C@]3(C)C(=CCC4[C@@]5(C)CC[C@H](O[C@H]6O[C@H](CO)[C@@H](O)[C@H](O[C@@H]7O[C@H](CO)[C@@H](O)[C@H](O)[C@H]7O)[C@H]6O)C(C)(C)C5CC[C@]43C)[C@@H]2C1` (stereo partly specified), for which the activity change, negative = cell killing was 2.79% [at 9.23 µM] (inactive).
Consider `O=C(O)CCc1c(C(=O)O)[nH]c2cc(Cl)cc(Cl)c12`, for which the “activity change, negative = cell killing” value was -0.322% [at 17.3 µM] (inactive).
As to `CC(=O)OC[C@]12[C@@H](OC(=O)c3ccoc3)C[C@@H]3[C@@H](OC(C)=O)[C@]1(OC3(C)C)[C@@](C)(O)C[C@H](OC(=O)c1ccoc1)[C@@H]2OC(=O)c1ccoc1`, the “activity change, negative = cell killing” value was -15.8% [at 17.3 µM] (inactive).
As for `C=C1C(O)C(O)C2(CC3C(C)=CCC4C(C)(C(=O)O)CCCC34C)OC2C1O` (stereo unspecified), the “activity change, negative = cell killing” value was -18.7% (inactive).
Regarding `CC1=C[C@H](O)[C@H]2C(C)(C)CCC[C@]2(C)[C@@]1(O)CO`, the result was inactive.
As for `CC1(C)CC[C@]2(C(=O)O[C@@H]3O[C@H](CO[C@@H]4O[C@H](CO[C@@H]5O[C@H](CO)[C@H](O)[C@H](O)[C@H]5O)[C@@H](O)[C@H](O)[C@H]4O)[C@@H](O)[C@H](O[C@@H]4O[C@H](CO)[C@@H](O)[C@H](O)[C@H]4O)[C@H]3O)[C@H](O)C[C@]3(C)C(=CCC4[C@@]5(C)CC[C@H](O[C@@H]6OC[C@@H](O)[C@H](O)[C@H]6O)[C@@](C)(C(=O)O)C5CC[C@]43C)[C@@H]2C1` (stereo partly specified), the outcome was “inactive [at 9.23 µM]”.
